Assay outcomes (PubChem BioAssay)
Rows were chosen to be rich in hits. Some 1.6% of all compounds tested hit in one or more screens of this group.
KCNQ2 block – inhibitors of rat KCNQ2 potassium channel; O88943; CHO-K1 KCNQ2, FluxOR thallium flux, 20 min; hits give low values; B-score at 10 µM; hit rate 1.1% among 310,000;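 active = fluorescence ratio B-score at most minus 3 library SDs, with starting brightness B-score within 2 library SDs, cut at about -5.5 in these data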
KCNQ2 pot – KCNQ2 (rat) channel potentiation; B-score at 10 µM; CHO-K1 KCNQ2, FluxOR thallium flux fluorescence; hits give high values; hit rate 0.54% among 310,000; AID 2239; O88943;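 active = fluorescence ratio B-score at least 3 SD of library B-scores, with initial fluorescence B-score within 3 of them, cut at about 5.3 in these data; same plate scores as AID 2156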;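 note: B-score of peak minus minimum over baseline fluorescence ratio after K+ and Tl+ stimulus; positive B-score means potentiation of KCNQ2 with more thallium influx and brighter signal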
Kir21 conf inh – confirmation of mouse Kir2.1 potassium channel inhibitors; hit rate 41% among 2,300; Tl flux remaining, % of negative control (hits give low values), % at 10 µM; Kir2.1-expressing cells, FluxOR thallium flux fluorescence; hits give low values; shares compounds with KCNQ2 pot;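 active = Primary-screen hit whose thallium flux fell at least 3 control SD below untreated wells in both duplicates, with normal baseline fluorescence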;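 note: 0% = blank wells without stimulus and 100% = stimulated no-compound controls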
HEK293 ctr – alters thallium flux in parental HEK293 cells, Kir2.1 counter-screen | FluxOR thallium flux fluorescence; 0% = unstimulated blank wells | shares compounds with KCNQ2 pot | hit rate 19% among 2,300 | FluxOR signal as % of negative control (100 = no effect), % at 10 µM;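 active = dye signal at least 3 control SD above or below untreated wells in both duplicates, raw fluorescence within 3, either direction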;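 note: percent is based on the flux ratio of peak minus minimum fluorescence over baseline F0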
CHO-K1 Tl ctr – parental CHO-K1 activity in KCNQ2 potentiator counter-screen; shares compounds with KCNQ2 pot; parental CHO-K1 cells, FluxOR thallium flux fluorescence; zero = vehicle mean+3SD, 100% = vehicle-minus-blank window; activity increase over 3SD of controls, % at 10 µM; hit rate 43% among 1,200; AID 2282;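 active = signal rise of at least 3 SD above the untreated control mean, in both duplicate wells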;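 note: counter screen of KCNQ2 potentiator hits so any rise reflects channel-independent effects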
KCNQ1 pot spec – human KCNQ1 counter-target activity of KCNQ2 potentiators | hit rate 28% among 1,200 | AID 2283 | CHO KCNQ1 stable, FluxOR thallium flux fluorescence; beyond 3SD, as % of vehicle-control signal | activation over 3SD threshold, % at 10 µM | shares compounds with KCNQ2 pot;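 active = fluorescence ratio rise of at least 3 SD of vehicle wells above their mean, in both replicate wells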;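 note: 0% = vehicle mean plus 3 SD and 100% = vehicle minus unstimulated blank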
KCNQ2 pot conf – rat KCNQ2 channel potentiator confirmation. hit rate 68% among 1,200. shares compounds with KCNQ2 pot. potentiation, less the hit threshold, % at 10 µM. CHO-KCNQ2 cells, FluxOR thallium flux fluorescence;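 active = fluorescence ratio rising 3 SD or more over the vehicle control mean in both replicates, plus primary screen hit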;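 note: peak minus minimum thallium fluorescence divided by baseline after K/Tl stimulus; 0% = vehicle mean plus 3 SD and 100% = vehicle minus unstimulated blank difference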
Kir2-1 sel – mouse Kir2.1 off-target activity of KCNQ2 potentiators | AID 2345 | activity over 3SD threshold, % at 10 µM | shares compounds with KCNQ2 pot | HEK293 Kir2.1, FluxOR thallium flux fluorescence | hit rate 2% among 1,200;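 active = fluorescence ratio rise of at least 3 SD above the vehicle-control mean, seen in both replicates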;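 note: 0% = vehicle mean plus 3 SD and 100% = vehicle minus no-stimulus blank window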
KCNQ2 W236L pot – KCNQ2 potentiators acting on retigabine-insensitive rat KCNQ2 W236L mutant | shares compounds with KCNQ2 pot | CHO KCNQ2-W236L, automated patch clamp current | current increase over 3SD of negative controls (%), hits give high values, % at 25 µM | hit rate 10% among 940 | AID 2558;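 active = current increase at least 3 SD of the untreated controls above them in both duplicate recordings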
Target sequence (O88943 whole entry W236L, looked up): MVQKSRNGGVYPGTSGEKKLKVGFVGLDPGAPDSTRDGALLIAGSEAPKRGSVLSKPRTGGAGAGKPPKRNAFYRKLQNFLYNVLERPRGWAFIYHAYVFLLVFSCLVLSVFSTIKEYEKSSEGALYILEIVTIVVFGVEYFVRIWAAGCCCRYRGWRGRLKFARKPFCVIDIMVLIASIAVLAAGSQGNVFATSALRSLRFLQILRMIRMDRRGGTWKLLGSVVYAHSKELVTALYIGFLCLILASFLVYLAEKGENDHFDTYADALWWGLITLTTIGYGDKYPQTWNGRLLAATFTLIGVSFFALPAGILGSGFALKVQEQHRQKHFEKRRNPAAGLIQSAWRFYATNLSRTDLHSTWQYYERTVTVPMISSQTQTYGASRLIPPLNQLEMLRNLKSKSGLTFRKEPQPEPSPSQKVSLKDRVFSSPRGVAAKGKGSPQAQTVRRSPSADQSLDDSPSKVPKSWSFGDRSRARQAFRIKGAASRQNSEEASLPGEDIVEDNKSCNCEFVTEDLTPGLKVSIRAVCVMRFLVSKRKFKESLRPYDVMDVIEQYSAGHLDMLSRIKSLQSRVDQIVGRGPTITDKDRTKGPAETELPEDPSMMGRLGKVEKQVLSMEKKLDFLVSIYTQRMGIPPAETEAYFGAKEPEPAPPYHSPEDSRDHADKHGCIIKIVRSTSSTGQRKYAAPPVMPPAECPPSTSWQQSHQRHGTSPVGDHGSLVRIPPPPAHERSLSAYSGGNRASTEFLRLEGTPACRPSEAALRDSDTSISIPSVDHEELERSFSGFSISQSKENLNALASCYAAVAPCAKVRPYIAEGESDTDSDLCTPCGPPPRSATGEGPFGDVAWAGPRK
Active calls of the source: *; i = inactive; nt = no result given.

SMILES	KCNQ2 block	KCNQ2 pot	Kir21 conf inh	HEK293 ctr	others
N=c1c2c(-c3ccccc3)c(-c3ccccc3)n(Cc3ccco3)c2ncn1Cc1ccccc1	-5.9*	-5.9	65%*	i
CCCn1c(C(O)c2cc(OC)c(OC)c(OC)c2)nc2ccccc21 (centres undefined)	i	0.2	nt	nt
Cc1nc(CS(=O)(=O)c2ccccn2)sc1C(=O)NNC(=O)c1ccccc1	i	nt	nt	nt
CCOC(=O)CNc1nc(Cl)nc(Nc2ccc(Cl)cc2)n1	i	1	nt	nt
COc1ccccc1CCN1CCCC(CN(C)C(=O)CCC(N)=O)C1 (centres undefined)	i	0.7	nt	nt
O=C(COc1c(F)c(F)c(C(F)(F)F)c(F)c1F)Nc1ccc(N2CCOCC2)c(Cl)c1	i	0.01	nt	nt
O=[N+]([O-])c1cccc(NNS(=O)(=O)c2ccccc2F)c1	i	1	nt	nt
Cc1ccc(NC(=O)CNC(=O)C2CCCCC2)nc1	i	0.07	nt	nt
Cc1cc(Br)ccc1OCC(=O)NNC(=O)C(=O)Nc1ccccc1	i	11*	i	228%*	CHO-K1 Tl ctr=70*;KCNQ1 pot spec=-7;KCNQ2 pot conf=36*;Kir2-1 sel=-21;KCNQ2 W236L pot=i
CC(=O)c1c(CSc2ccccc2)oc2ccc(O)c(CN(C)C)c12	i	nt	38%*	64%*
COc1ccc(C(=O)NC2CCN(CC(=O)NCc3ccccc3F)CC2)cc1	i	nt	nt	nt
CC1CC(C)CN(CCCNC(=O)c2nn(C)c3c2CS(=O)(=O)c2ccccc2-3)C1 (centres undefined)	i	nt	nt	nt
Cn1ncc2c(O/N=C(\N)c3ccc(C(C)(C)C)cc3)ncnc21	i	6.2*	i	i	CHO-K1 Tl ctr=47*;KCNQ1 pot spec=-1;KCNQ2 pot conf=6.1*;Kir2-1 sel=-36;KCNQ2 W236L pot=i
COc1cc(O)ccc1C(=O)CCc1ccc(O)cc1	i	2.8	nt	nt
O=C(Cc1ccc(Cl)cc1)N/N=C/c1cccc(O)c1	i	0.28	nt	nt
Cc1nnc(NC(=O)CSc2nccn2Cc2ccc(F)cc2)s1	i	nt	nt	nt
CCCCC1(C(=O)OC)NC(c2ccc(O)cc2)C2C(=O)N(c3ccccc3)C(=O)C21 (centres undefined)	i	nt	nt	nt
CN(C)c1ccc(NC(=O)Cc2ccccc2)c2ccccc12	i	5.3*	i	i	CHO-K1 Tl ctr=-4;KCNQ1 pot spec=-31;KCNQ2 pot conf=10*;Kir2-1 sel=-23;KCNQ2 W236L pot=i
Cn1nc(C(F)(F)F)c2cc(NC(=O)OCc3ccc(C(C)(C)C)cc3)sc21	i	6.3*	i	i	CHO-K1 Tl ctr=38*;KCNQ1 pot spec=-7;KCNQ2 pot conf=-16;Kir2-1 sel=-34
COc1ccc(C2=NOC(C)(c3nnc(-c4ccncc4)o3)C2)cc1 (centres undefined)	i	nt	nt	nt
O=C(CNC(=O)c1ccco1)N/N=C/c1ccc(C(=O)O)cc1	i	nt	nt	nt
Clc1ccccc1OCCCn1ccnc1	i	1.1	nt	nt
COc1cccc(OCCCCSc2ncccn2)c1	i	nt	nt	nt
C/C=C/c1ccc(OCCOc2cc(C=O)ccc2OC)c(OC)c1	i	0.03	nt	nt
O=C(NCC1COc2ccccc2O1)c1cccc(S(=O)(=O)NCc2ccccc2)c1 (centres undefined)	i	nt	nt	nt
SMILES	KCNQ2 block	KCNQ2 pot	Kir21 conf inh	HEK293 ctr	others
CN(C)CC(=O)Nc1cc(C(F)(F)F)ccc1Cl	i	0.07	nt	nt
Cc1cc(NS(=O)(=O)c2ccccc2)c(C)c(Cl)c1O	i	nt	69%*	i
NC(=O)c1cccc(N=Cc2cc(Cl)cc(Cl)c2O)c1	i	13*	i	i	CHO-K1 Tl ctr=4.4*;KCNQ1 pot spec=31*;KCNQ2 pot conf=22*;Kir2-1 sel=-13;KCNQ2 W236L pot=i
Cc1ccc(NC(=O)CN(C)CC(=O)NC2CCCc3ccccc32)cc1 (centres undefined)	i	nt	nt	nt
O=C(N/N=C/c1cc(Br)cc([N+](=O)[O-])c1O)c1ccc(NC(=O)c2ccc(F)cc2)cc1	i	nt	nt	nt
CCN(c1cccc(C)c1)S(=O)(=O)c1cc2c3c(c1)CCC(=O)N3CCC2	i	nt	i	i
Brc1ccc(/C=N/Nc2ccc3ccccc3n2)cc1	i	1.6	nt	nt
O=C(CSc1cn(CCNC(=O)c2ccccc2F)c2ccccc12)NCC1CCCO1 (centres undefined)	i	0.75	nt	nt
CC1CC(C)CN(C(=O)c2cc(-c3ccccn3)nc3ccccc23)C1 (centres undefined)	i	nt	nt	nt
CN(C)S(=O)(=O)c1cccc(CSCc2cccc(S(=O)(=O)N(C)C)c2)c1	i	1.4	nt	nt
CC(C)(C)NC(=O)CSc1ncnc2c1cnn2-c1ccccc1	i	nt	nt	nt
COc1ccc(C(=O)CCC(=O)NC2=NCCS2)cc1	i	0.43	nt	nt
CC(C)CCOc1ccc(C(=O)N2CCCC2C(=O)O)cc1 (centres undefined)	i	nt	nt	nt
Cc1cc(C)c2ccc(N)nc2c1O	i	12*	i	i	CHO-K1 Tl ctr=-1;KCNQ1 pot spec=-24;KCNQ2 pot conf=12*;Kir2-1 sel=-36;KCNQ2 W236L pot=i
Cc1cc(N/N=C/c2ccccc2[N+](=O)[O-])nc(-n2nc(C)cc2C)n1	i	5.4*	i	i	CHO-K1 Tl ctr=-14;KCNQ1 pot spec=-33;KCNQ2 pot conf=-6;Kir2-1 sel=-12
O=c1cc(-c2ccccc2)nc2c(-c3ccccc3)c(C(F)(F)F)[nH]n12	i	23*	i	366%*	CHO-K1 Tl ctr=6.8*;KCNQ1 pot spec=-17;KCNQ2 pot conf=94*;Kir2-1 sel=-29;KCNQ2 W236L pot=i
CCc1ccc(C(C)NC(=O)c2cccs2)cc1 (centres undefined)	i	5.3*	i	i	CHO-K1 Tl ctr=-18;KCNQ1 pot spec=46*;KCNQ2 pot conf=-2;Kir2-1 sel=-33;KCNQ2 W236L pot=i
CCN(CC)S(=O)(=O)c1cccc(C(=O)N[C@H](C(=O)NNC(=O)c2ccccc2)C(C)C)c1	i	8*	i	i	CHO-K1 Tl ctr=-25;KCNQ1 pot spec=0.2*;KCNQ2 pot conf=-23;Kir2-1 sel=-23
O=C(N/N=C/c1cccs1)c1[nH]ncc1Br	i	11*	i	i	CHO-K1 Tl ctr=115*;KCNQ1 pot spec=-14;KCNQ2 pot conf=43*;Kir2-1 sel=-33;KCNQ2 W236L pot=i
Cn1c(=O)c2c(ncn2CCC(=O)N/N=C/c2ccncc2)n(C)c1=O	i	nt	nt	nt
COc1ccc(Cl)cc1NC(=O)c1[nH]c(C)c(C(C)=O)c1C	i	1.2	nt	nt
Cc1ccc(NC(=O)CN2C(=O)NC(Cc3ccccc3)C2=O)c(Br)c1 (centres undefined)	i	nt	nt	nt
COc1cc(/C=N/NC(=O)c2cccc([N+](=O)[O-])c2)cc(OC)c1O	i	1.9	nt	nt
O=C(CCS(=O)(=O)c1ccc(Br)s1)NC1CCCCCC1	i	1.2	i	70%*
CN(Cc1ccccc1)C(=O)COc1ccccc1Cl	i	nt	nt	nt
c1ccc(-c2ccc(OCCCNC3CCCC3)cc2)cc1	i	nt	42%*	i
